# Compound activity: PubChem, National Center for Advancing Translational Sciences (NCATS)
# Giardia FBPA inh: Giardia lamblia aldolase inhibition | Potency, µM (titrated, usually from 59.6 µM), without a hit: at the highest dose activity, negative = inhibition, most hits filed as inhibitors | AID 2451 | 290,000 tested, 0.71% active | purified Giardia FBPA | A8B2U2; note: nearly all actives have a fitted effect of over 55% in size
# Target sequence (A8B2U2 whole entry, looked up): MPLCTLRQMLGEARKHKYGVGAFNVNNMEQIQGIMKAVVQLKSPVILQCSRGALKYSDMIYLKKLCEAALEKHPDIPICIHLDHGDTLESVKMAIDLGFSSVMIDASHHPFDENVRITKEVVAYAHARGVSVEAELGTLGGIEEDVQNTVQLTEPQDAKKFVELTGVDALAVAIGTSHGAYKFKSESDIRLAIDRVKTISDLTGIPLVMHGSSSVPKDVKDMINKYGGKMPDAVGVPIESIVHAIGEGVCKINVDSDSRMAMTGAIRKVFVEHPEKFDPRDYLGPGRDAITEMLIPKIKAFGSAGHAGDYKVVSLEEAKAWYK
#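 40 nM FBPA preincubated 10 min at RT with compound (up to 57.5 uM final), then substrate plus GAPDH/TPI/NAD/arsenate coupling and diaphorase/resazurin added. Fluorescence read after 20 min at RT, 525/598 nm.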
# Cruzain noTriton: blocks cruzain activity in detergent-free assay; P25779; purified cruzain, Z-FR-AMC fluorescence, no detergent; Potency, µM, without a hit: max response, negative = inhibition, most hits filed as inhibitors; 200,000 tested, 2.3% active; AID 1476;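 note: plate controls were enzyme without inhibitor for no effect and buffer without enzyme for full effect; nearly all actives have a fitted effect of over 40% in size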
# Target sequence (P25779 123-467 limits assumed): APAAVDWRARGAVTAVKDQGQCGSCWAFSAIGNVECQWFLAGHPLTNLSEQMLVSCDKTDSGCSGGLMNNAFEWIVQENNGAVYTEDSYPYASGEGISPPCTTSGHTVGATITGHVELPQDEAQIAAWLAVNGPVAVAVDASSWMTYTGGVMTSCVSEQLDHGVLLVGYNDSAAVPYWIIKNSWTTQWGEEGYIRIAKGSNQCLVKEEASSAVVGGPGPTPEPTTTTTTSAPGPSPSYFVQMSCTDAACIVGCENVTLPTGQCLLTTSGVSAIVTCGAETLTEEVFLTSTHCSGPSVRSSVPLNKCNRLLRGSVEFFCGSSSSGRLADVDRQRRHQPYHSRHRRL
#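 Purified cruzain at 1.5 nM, pre-incubated 15 min with compound at room temperature in 100 mM sodium acetate pH 5.5, 5 mM DTT, 0.00005% Triton X-100. Reaction started with 2 uM Z-FR-AMC; AMC fluorescence increase over 60 s gives rate.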
# Cruzain inh Det: cruzain (T. cruzi) inhibition with detergent; P25779; purified cruzain, Z-FR-AMC fluorescence, 0.01% Triton; Potency, µM, inactives show max response, negative = inhibition, hits mostly inhibitors; 200,000 tested, 0.43% active; AID 1478;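 note: plate controls were neutral wells for no effect and buffer without enzyme for full effect; nearly all actives have a fitted effect of over 40% in size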
#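 Steps: dispense cruzain (1.5 nM final) in acetate buffer pH 5.5 with DTT and 0.01% Triton X-100; pin-transfer compounds; incubate 15 min RT; add Z-FR-AMC (2 uM final); read fluorescence every 30 s, using the 60 s intensity change.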
# Numbers without * were called inactive; ? = inconclusive; . = not tested or not shown; [ ] = remark or other dose. Only a selection was taken, and hits are over-represented in it overall. Calls come from the whole dose curve; as a rule, active = well fitted curve in the direction sought with a large enough effect; inconclusive = small, poorly fitted or top-dose-only effect, or another doubt; inactive = no such curve, though single readings can be large; an effect the other way counts as inactive or inconclusive. Unless noted, % is set by controls: 0 for no effect and ±100 for the full control effect; potency is the fitted concentration of half-maximal effect.
SMILES,Giardia FBPA inh,Cruzain noTriton,Cruzain inh Det
Cc1ccccc1Nc1c(-c2cccnc2)nc2ccc(Cl)cn12,.,-2%,-8%
CN(C(=O)CSc1nc2ccc(NC(=O)c3ccc(F)cc3)cc2s1)c1ccccc1,.,-4%,-6%
CCC1CCc2c(sc(NC(=O)C3c4ccccc4Oc4ccccc43)c2C#N)C1 (stereo not given),.,7.9µM*,-5%
Cc1ccccc1NC(=O)CSc1nc2c(c(-c3ccco3)c1C#N)CCCC2,4%,7.9µM*,-5%
O=C(Nc1nc2ccc(Cl)cc2s1)c1ccc(Br)o1,1%,20µM*,0%
CC(C)Br,.,4%,3%
CC1=CSC2=NC(=O)/C(=C\c3cccn3-c3ccccc3)C(=N)N12,-1%,13µM*,-10%
CCc1ccccc1NC(=O)Cn1c(SCc2ccc(F)cc2)nc2ccncc21,.,-8%,-24%
O=C(NCC1CC1)[C@H]1C[C@@H]1[C@H](NP(=O)(c1ccccc1)c1ccccc1)c1ccccc1,19%,4%,-2%
CCOC(=O)c1c(-c2ccc(-c3ccccc3)cc2)csc1NC(=O)CCN1CCOCC1,0%,?,-4%
COc1cccc(NC(=O)C(OC(=O)/C=C/c2ccc3c(c2)OCO3)c2ccccc2)c1 (stereo not given),1%,20µM*,-5%
Cc1ccc(SCCN2CCN(C)CCC2=O)cc1,5%,.,.
COc1ccc(S(=O)(=O)c2c(Nc3c(C)cccc3C)sc(C(=O)c3ccc(F)cc3)c2N)cc1,.,6.3µM*,5%
O=C(/C=C/c1ccc2c(c1)OCO2)c1cccs1,-17%,13%,1%
O=C(NCc1ccccc1F)C(=O)NCC(c1ccco1)S(=O)(=O)c1cccs1 (stereo not given),.,0%,-3%
O=C(COC(=O)CNC(=O)c1ccccc1Cl)Nc1ncc(C(F)(F)F)cc1Cl,4%,1.3µM*,1.6µM*
COc1cc(/C=C(\C#N)c2nc3ccccc3[nH]2)cc(Cl)c1OCc1ccccc1Cl,.,10µM*,0%
COc1ccc(CNC(=O)CCC2N=C3c4ccccc4N=C(SCC(=O)NCCc4ccc(OC)c(OC)c4)N3C2=O)cc1 (stereo not given),.,2%,0%
CCCn1c2ccc(C)cc2c2nnc(SCCN3CCCCC3)nc21,3%,?,14µM*
O=c1c2ccccc2nc(SCc2ccccc2)n1Cc1ccco1,5%,-27%,-9%
COc1cccc([C@@H]2Oc3ccc(OC)cc3C(=O)[C@H]2OC(=O)Nc2ccc(OC(F)F)cc2)c1,-2%,-8%,-3%
Cc1ccc(-c2nnc(SCC(=O)n3c4c(c5ccccc53)CCCC4)o2)cc1,0%,-18%,1%
Nc1ccc2nc(-c3ccc(Cl)cc3)[nH]c2c1,-22%,20µM*,?
COc1cc(NC(=O)c2c(C)nn(-c3ccc(F)cc3)c2-n2cccc2)cc(OC)c1,.,-13%,-8%
Nc1ccc(S(=O)(=O)NCc2ccccn2)cc1,-5%,.,.
SMILES,Giardia FBPA inh,Cruzain noTriton,Cruzain inh Det
COc1ccc(-c2c(C#N)c(SCC(=O)Nc3ccc(Br)cc3)nc(C)c2C(=O)Nc2ccccc2)cc1,.,10µM*,0%
COc1ccc(CCNC(=O)CSc2nnc(-c3ccc(F)cc3)c3ccccc23)cc1OC,5%,?,-4%
COCCn1c(SCC(=O)Nc2ccc3c(c2)OCCO3)nc2c(c1=O)SC(C)C2 (stereo not given),-3%,-19%,0%
O=C(NCc1ccccc1)c1ccc(/C=N/O)nc1,2%,6%,-1%
OC[C@H](CCc1c[nH]c2ccccc12)c1c[nH]c2ccccc12,.,2%,12%
O=C(N/N=C/c1cccnc1)c1ccc(CN2c3cccc4cccc(c34)S2(=O)=O)cc1,-1%,.,.
Cc1ccc(C(=N)c2ccccc2Cc2cccc3ccccc23)c2ccccc12,.,?,1%
O=C(CSc1nnc2c(n1)[nH]c1ccccc12)Nc1ccc(N2CCOCC2)cc1,-25%,.,.
CCOC(=O)Cc1csc(NC(=S)NC(=O)c2ccccc2C)n1,?,-14%,0%
NC(=O)c1c(N)sc2c1CCCC2,?,20µM*,-22%
Cc1ccc(C)c(NS(=O)(=O)c2cc3c(cc2Cl)NC(=O)CO3)c1,.,-9%,-11%
O=C(C1CCCN(Cc2ccccc2F)C1)N1CCc2ccccc2C1 (stereo not given),5%,.,.
O=C(CN1CCOCC1)Nc1nc2ccc(Br)cc2s1,-3%,-7%,-13%
COc1ccc(Cl)cc1NC(=O)C1CCN(S(=O)(=O)c2ccc3c(c2)CCCN3C(=O)C2CCC2)CC1,.,-10%,2%
COc1cc(/C=N\Nc2ccc([N+](=O)[O-])cc2)ccc1OCC(=O)Nc1ccc(C)c(C)c1,0%,4µM*,0%
COc1ccc(C(=O)Nc2ccc(NC(=O)c3cccs3)c(OC)c2)cc1Cl,0%,.,.
CN(CC(=O)Nc1ccc(F)cc1F)S(=O)(=O)c1cccc2nsnc12,.,8%,-2%
CC(C)c1ccc(-c2c(C#N)c(N)nc(SCC(=O)N3CCCCC3)c2C#N)cc1,-1%,25µM*,4%
Cc1cc(C)cc(NC(=O)CSc2nc3c(oc4ccccc43)c(=O)n2-c2ccccc2F)c1,.,20µM*,-1%
CC(C)NCc1cc(Br)ccc1OCc1ccccc1,-4%,.,.
COC(=O)c1c(NC(=O)/C=C/C(=O)O)sc(Cc2ccccc2)c1C,27%,13%,-10%
CCN(Cc1ccccc1)C(=O)C1CCC(CNS(=O)(=O)c2ccc3c(c2)CCCC(=O)N3)CC1 (stereo not given),.,?,1%
CCc1nnc(NC(=O)C2CCC2)s1,-5%,2%,-1%
C=CCOc1ccccc1CN1CCSCC1,-26%,-3%,4%
COC(=O)c1ccc(-c2ccc(OC)c(C3C4C=CCC(C)C4C(=O)N3Cc3ccccc3)c2)cc1 (stereo not given),1%,.,.
SMILES,Giardia FBPA inh,Cruzain noTriton,Cruzain inh Det
O=C(N/N=C/c1ccccc1[N+](=O)[O-])c1ccc(COc2ccccc2-c2ccccc2)cc1,0%,13µM*,-5%
Cc1ccc(C2CC(=O)Oc3cc4c(cc32)OCO4)cc1 (stereo not given),50µM*,-17%,-9%
CC(=O)Nc1ccc(S(=O)(=O)Nc2nc3ccccc3nc2N2CCCC2)cc1,25%,15%,-7%
CC(Nc1ccc(-c2nc(-c3ccccn3)no2)cc1[N+](=O)[O-])c1ccccc1 (stereo not given),.,21%,-3%
Cc1ccccc1N(C)C(=O)c1noc2c1COc1ccccc1-2,.,12%,-4%
O=C(NCCN1CCCCC1)c1ccc(Cn2c(SCc3cccc(F)c3)nc3cccnc32)cc1,.,-10%,-11%
O=C(Cn1cc(SCc2ccc(C(F)(F)F)cc2)c2ccccc21)N1CCCC1,.,18%,-15%
Cc1ccc(CNC(=O)CN2C(=O)CSc3ccc(S(=O)(=O)N4CCCC4)cc32)cc1,.,-8%,-3%
Cc1ccc(C)c2[nH]c(=O)c(CN(Cc3cccs3)C(=S)NCc3ccco3)cc12,0%,20µM*,-2%
C[C@H](Br)C(=O)c1ccc2cc(Br)c3ccccc3c2c1,.,10%,-8%
